Experimental data reported in publication PMC5913336, “True equilibrium measurement of transcription factor-DNA binding affinities using automated polarization microscopy”.

biological target: T1, GATAe (Drosophila melanogaster, UniProt Q9VF00 512-604); assay: FP; 33 mM phosphate pH 7.0, 90 mM NaCl, 0.01% Tween 20, 0.1 mM DTT, 0.5% agarose; room temperature; conditions: tags: N-GST (pGEX-6P-1, kept); dsDNA, one strand shown
T1 sequence: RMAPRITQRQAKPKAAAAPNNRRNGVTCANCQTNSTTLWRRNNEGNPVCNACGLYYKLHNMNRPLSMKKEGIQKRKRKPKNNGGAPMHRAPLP

Q: CATGTTATCTAG was tested. Which binding signal did it give?
A: 1.71 Kd / Kd of best base at the position

Q: Which binding signal does the source give for CCTGTTATCTAC here?
A: 1.53 Kd / Kd of best base at the position

Q: With CATGTTATCTAT as the sequence, how does the binding signal read?
A: 1.52 Kd / Kd of best base at the position

Q: Which binding signal does the source give for CAAGTTATCTAC here?
A: 2.12 Kd / Kd of best base at the position

Q: CATGTTATATAC was tested. Which binding signal did it give?
A: 17.7 Kd / Kd of best base at the position

Q: For CATGTGATCTAC, which binding signal is on record?
A: 11.2 Kd / Kd of best base at the position

Q: CATGTTATCTAA was tested. Which binding signal did it give?
A: 1.53 Kd / Kd of best base at the position

Q: With CATGTTGTCTAC as the sequence, how does the binding signal read?
A: 9.99 Kd / Kd of best base at the position

Q: With CATGTTACCTAC as the sequence, how does the binding signal read?
A: 20.8 Kd / Kd of best base at the position

Q: How did the binding signal turn out when CATATTATCTAC was run?
A: 2.02 Kd / Kd of best base at the position

Q: How did the Kd turn out when CATGTTATCTAC was run?
A: ~7.3 nM

Q: How did the binding signal turn out when CGTGTTATCTAC was run?
A: 1.55 Kd / Kd of best base at the position

Q: For CAGGTTATCTAC, which binding signal is on record?
A: 1.9 Kd / Kd of best base at the position

Q: Which binding signal does the source give for CATCTTATCTAC here?
A: 1.22 Kd / Kd of best base at the position

Q: With CATGTTAGCTAC as the sequence, how does the binding signal read?
A: 25.2 Kd / Kd of best base at the position

Q: Which binding signal does the source give for CATTTTATCTAC here?
A: 1.94 Kd / Kd of best base at the position

Q: How did the binding signal turn out when CATGTTATCGAC was run?
A: 2.3 Kd / Kd of best base at the position

Q: Which binding signal does the source give for CATGTAATCTAC here?
A: 2.43 Kd / Kd of best base at the position

Q: How did the binding signal turn out when CATGATATCTAC was run?
A: 2.32 Kd / Kd of best base at the position

Q: For CTTGTTATCTAC, which binding signal is on record?
A: 1.46 Kd / Kd of best base at the position

Q: CATGTTTTCTAC was tested. Which binding signal did it give?
A: 35.6 Kd / Kd of best base at the position

Q: For CATGTTATCCAC, which binding signal is on record?
A: 3.95 Kd / Kd of best base at the position

Q: For CATGTTATCTGC, which binding signal is on record?
A: 1.67 Kd / Kd of best base at the position

Q: For CATGTTAACTAC, which binding signal is on record?
A: 9.8 Kd / Kd of best base at the position

Q: How did the binding signal turn out when CATGCTATCTAC was run?
A: 2.34 Kd / Kd of best base at the position

Q: With CATGGTATCTAC as the sequence, how does the binding signal read?
A: 3.02 Kd / Kd of best base at the position

Q: How did the binding signal turn out when CATGTTATCTCC was run?
A: 1.58 Kd / Kd of best base at the position

Q: How did the binding signal turn out when CACGTTATCTAC was run?
A: 1.57 Kd / Kd of best base at the position

Q: How did the binding signal turn out when AATGTTATCTAC was run?
A: 1.68 Kd / Kd of best base at the position

Q: Which binding signal does the source give for TATGTTATCTAC here?
A: 1.62 Kd / Kd of best base at the position

Q: Which binding signal does the source give for GATGTTATCTAC here?
A: 1.64 Kd / Kd of best base at the position

Q: With CATGTCATCTAC as the sequence, how does the binding signal read?
A: 13.1 Kd / Kd of best base at the position

Q: How did the binding signal turn out when CATGTTATGTAC was run?
A: 25.2 Kd / Kd of best base at the position

Q: With CATGTTATCAAC as the sequence, how does the binding signal read?
A: 1.76 Kd / Kd of best base at the position

Q: Which binding signal does the source give for CATGTTCTCTAC here?
A: 42.3 Kd / Kd of best base at the position

Q: For CATGTTATTTAC, which binding signal is on record?
A: 15.3 Kd / Kd of best base at the position

Q: CATGTTATCTTC was tested. Which binding signal did it give?
A: 1.72 Kd / Kd of best base at the position
